In PubChem BioAssay (NCI):
Where “and” joins values, the source holds several entries; their conditions need not be identical. Identical values can stand only once. Compounds without any hit were thinned out: in the full panel of roughly 83,000, 20% have a hit.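 Step 1: grow cells in 96-well plates. Step 2: add test compound at a single concentration. Step 3: incubate 48 h. Step 4: record percent growth.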 Some structures have more than one record in an assay (separate samples or runs), and their calls can disagree. Calls of active or inactive are those of the source. Rule for the calls: active = growth percent below 10; inactive = the rest.

Key:
Experiment in all cases: NCI-60 one-dose screen, 48 h (100 = growth as untreated, 0 = no growth, -100 = all killed)
Settings in all cases: 10 µM unless noted
SK-MEL-2 melanoma = tested on: SK-MEL-2 melanoma
EKVX NSCLC = tested on: EKVX NSCLC
SN12C renal = tested on: SN12C renal
UO-31 renal = tested on: UO-31 renal
TK-10 renal = tested on: TK-10 renal
ACHN renal = tested on: ACHN renal
CAKI-1 renal = tested on: CAKI-1 renal
A498 renal = tested on: A498 renal
CCRF-CEM leukemia = tested on: CCRF-CEM leukemia
MOLT-4 leukemia = tested on: MOLT-4 leukemia
SR leukemia = tested on: SR leukemia
RPMI-8226 leukemia = tested on: RPMI-8226 leukemia
OVCAR-8 ovarian = tested on: OVCAR-8 ovarian
OVCAR-5 ovarian = tested on: OVCAR-5 ovarian
OVCAR-4 ovarian = tested on: OVCAR-4 ovarian
SK-OV-3 ovarian = tested on: SK-OV-3 ovarian
IGROV1 ovarian = tested on: IGROV1 ovarian
OVCAR-3 ovarian = tested on: OVCAR-3 ovarian
HS 578T breast = tested on: HS 578T breast
NCI/ADR-RES ovarian = tested on: NCI/ADR-RES ovarian

Measured: growth

Oc1nc(NCCc2ccccc2)sc1/C=C1\C=Nc2ncccc21
-12% (active) and 16% (inactive): ACHN renal
9.67% (active) and 14% (inactive): OVCAR-8 ovarian
2.11% (active) and 27% (inactive): SK-OV-3 ovarian
inactive: EKVX NSCLC 40.9% and 46% | SN12C renal 33.5% and 15.9% | UO-31 renal 36.6% and 25.2% | TK-10 renal 18.8% and 34.2% | CAKI-1 renal 54.8% and 37.4% | RPMI-8226 leukemia 38.7% and 39.2% | OVCAR-5 ovarian 18.1% and 37.8% | OVCAR-4 ovarian 32.3% and 23.8% | IGROV1 ovarian 25.6% and 14% | NCI/ADR-RES ovarian 58.4% and 72.9%
8.59% (active) and 11.4% (inactive): MOLT-4 leukemia
-4.61% (active) and 28.8% (inactive): SK-MEL-2 melanoma
active: A498 renal -21.3% and -7.55% | CCRF-CEM leukemia 5.53% and 9.93% | SR leukemia -1.51% and 5.6% | OVCAR-3 ovarian 3.41% and 5.65% | HS 578T breast 8.82% and 8.78%

O=C(/C=C\c1ccnc2ccccc12)c1ccc([N+](=O)[O-])cc1
inactive: SK-MEL-2 melanoma 83.4% and 93.8% | EKVX NSCLC 75.3% | SN12C renal 96.9% and 86.2% | UO-31 renal 61.6% and 49.7% | TK-10 renal 81.3% and 86.9% | ACHN renal 75.2% and 70.6% | CAKI-1 renal 89.8% and 70.3% | A498 renal 109% and 55.2% | CCRF-CEM leukemia 67.9% and 28.6% | MOLT-4 leukemia 63.1% and 49.3% | OVCAR-8 ovarian 99.1% and 73.5% | OVCAR-5 ovarian 89.4% and 96.3% | OVCAR-4 ovarian 85.3% and 63.1% | SK-OV-3 ovarian 95% and 89.6% | IGROV1 ovarian 108% and 92.9% | OVCAR-3 ovarian 100% and 87.8% | NCI/ADR-RES ovarian 81.6% and 67.4%
31.1% (inactive) and -26.4% (active): RPMI-8226 leukemia
active: SR leukemia 6.51%

CC(=O)Nc1ccc2cc3ccc(NC(C)=O)cc3nc2c1
inactive: SK-MEL-2 melanoma 95.9% and 108% | EKVX NSCLC 80.6% and 78.4% | SN12C renal 52.6% and 52.2% | UO-31 renal 79% and 76% | TK-10 renal 136% and 119% | ACHN renal 79.1% and 58.4% | CAKI-1 renal 45.9% and 97.2% | A498 renal 115% and 113% | CCRF-CEM leukemia 78.9% and 104% | MOLT-4 leukemia 54.9% and 74.7% | SR leukemia 72.3% | RPMI-8226 leukemia 54.5% and 94.8% | OVCAR-8 ovarian 88.7% and 85.6% | OVCAR-5 ovarian 89.2% and 63.4% | OVCAR-4 ovarian 87.1% and 98.3% | IGROV1 ovarian 85.8% and 101% | OVCAR-3 ovarian 85.8% and 99.2% | HS 578T breast 84.3% and 87.3% | NCI/ADR-RES ovarian 99.9% and 97.7%
-13.4% (active) and 67.8% (inactive): SK-OV-3 ovarian

COc1ccc2ccccc2c1/C=N/N1CCCCC1
inactive: SK-MEL-2 melanoma 102% | EKVX NSCLC 93.6% | SN12C renal 96.9% | UO-31 renal 88.9% | TK-10 renal 105% | ACHN renal 99% | CAKI-1 renal 85.7% | A498 renal 89% | CCRF-CEM leukemia 96.7% | MOLT-4 leukemia 88.3% | SR leukemia 108% | RPMI-8226 leukemia 91.3% | OVCAR-8 ovarian 95.4% | OVCAR-5 ovarian 98.7% | OVCAR-4 ovarian 99.5% | SK-OV-3 ovarian 111% | IGROV1 ovarian 116% | OVCAR-3 ovarian 103% | HS 578T breast 98.5% | NCI/ADR-RES ovarian 90.9%

CC1=C(/C=C/C(C)=C/C=C/C(C)=C/C=N/NC(=S)NC(=S)N/N=C/C=C(C)/C=C/C=C(C)/C=C/C2=C(C)CCCC2(C)C)C(C)(C)CCC1
23.6% (inactive) and 1.02% (active): SR leukemia
23.6% (inactive) and -47.4% (active): A498 renal
inactive: EKVX NSCLC 36% and 25.5% | ACHN renal 38.9% and 10.2% | SK-OV-3 ovarian 57.5%
17% (inactive) and -0.538% (active): OVCAR-4 ovarian
active: SK-MEL-2 melanoma -66.4% and -84.6% | SN12C renal -29% and -55.2% | UO-31 renal -36% and -47.4% | TK-10 renal -8.64% and -42.5% | CAKI-1 renal -37.9% and -20.1% | CCRF-CEM leukemia -16.5% and -23.4% | MOLT-4 leukemia -22.2% and -41.2% | RPMI-8226 leukemia -2.02% and -32.7% | OVCAR-8 ovarian -12.5% and -74.8% | OVCAR-5 ovarian -48.3% and -77.7% | IGROV1 ovarian -34.8% and -39.5% | OVCAR-3 ovarian -74.5% and -99.4% | NCI/ADR-RES ovarian -34% and -58.9%

O=[N+]([O-])c1ccccc1N(S(=O)(=O)c1ccccc1)S(=O)(=O)c1ccccc1
inactive: SK-MEL-2 melanoma 106% | EKVX NSCLC 102% and 85.1% | SN12C renal 102% and 99.2% | UO-31 renal 86.7% and 67% | TK-10 renal 93.3% and 97.1% | ACHN renal 102% and 93.4% | CAKI-1 renal 79.4% and 56.3% | A498 renal 86.9% and 98.6% | CCRF-CEM leukemia 53.7% and 105% | SR leukemia 85.8% and 101% | RPMI-8226 leukemia 85.4% and 90.4% | OVCAR-8 ovarian 98.2% and 95.6% | OVCAR-5 ovarian 105% and 101% | OVCAR-4 ovarian 115% | SK-OV-3 ovarian 109% and 111% | IGROV1 ovarian 99.2% and 96.7% | OVCAR-3 ovarian 107% and 93.5% | HS 578T breast 113% | NCI/ADR-RES ovarian 98.9% and 86.3%
-13.5% (active) and 103% (inactive): MOLT-4 leukemia

CN1CCN(C2CCN(C(=O)Nc3cc(Oc4ccc(NC(=O)C5(C(=O)Nc6ccc(F)cc6)CC5)c(F)c4)ccn3)CC2)CC1
-5.41% (active) and 83.2% (inactive): OVCAR-4 ovarian
-22.9% (active) and 58.4% (inactive): SR leukemia
-68.6% (active) and 92.8% (inactive): A498 renal
-55% (active) and 91.6% (inactive): OVCAR-8 ovarian
-10.9% (active) and 94.3% (inactive): OVCAR-5 ovarian
inactive: SK-MEL-2 melanoma 81.3% | HS 578T breast 56.7% | NCI/ADR-RES ovarian 13.3% and 99.5%
-3.96% (active) and 53.5% (inactive): ACHN renal
-34.8% (active) and 44.8% (inactive): CAKI-1 renal
0.274% (active) and 101% (inactive): CCRF-CEM leukemia
-10.9% (active) and 86.6% (inactive): MOLT-4 leukemia
2.87% (active) and 108% (inactive): OVCAR-3 ovarian
3.24% (active) and 99.4% (inactive): EKVX NSCLC
-51.1% (active) and 74.6% (inactive): SK-OV-3 ovarian
-61.7% (active) and 92.4% (inactive): UO-31 renal
-58.6% (active) and 55.3% (inactive): IGROV1 ovarian
-38.9% (active) and 105% (inactive): RPMI-8226 leukemia
-55.1% (active) and 50.6% (inactive): SN12C renal
-47.9% (active) and 98.4% (inactive): TK-10 renal

CCC(=O)C(CC)c1cccc(OC)c1 (configuration not stated)
inactive: SK-MEL-2 melanoma 116% | EKVX NSCLC 106% | SN12C renal 112% | UO-31 renal 89.9% | TK-10 renal 101% | ACHN renal 106% | CAKI-1 renal 94.4% | A498 renal 87.8% | CCRF-CEM leukemia 93.8% | MOLT-4 leukemia 98.4% | SR leukemia 96.7% | RPMI-8226 leukemia 101% | OVCAR-8 ovarian 105% | OVCAR-5 ovarian 115% | OVCAR-4 ovarian 105% | SK-OV-3 ovarian 121% | IGROV1 ovarian 107% | OVCAR-3 ovarian 117% | NCI/ADR-RES ovarian 101%

O=C(Nc1ccc(Cl)cc1)c1cc2ccccc2cc1O
10.9% (inactive) and 4.71% (active): UO-31 renal
36.9% (inactive) and 7.35% (active): SK-MEL-2 melanoma
26.1% (inactive) and -5.89% (active): OVCAR-8 ovarian
12.5% (inactive) and 6.49% (active): NCI/ADR-RES ovarian
15.8% (inactive) and -13.9% (active): SR leukemia
53.3% (inactive) and 8.41% (active): TK-10 renal
34.5% (inactive) and -23.4% (active): CAKI-1 renal
active: SN12C renal 8.95% and -2.39% | A498 renal -5.52% | MOLT-4 leukemia 4.27% and -8.37% | RPMI-8226 leukemia -10.7% and -29%
14.4% (inactive) and 5.62% (active): OVCAR-3 ovarian
inactive: EKVX NSCLC 15.3% and 14.6% | ACHN renal 30.3% and 31.2% | CCRF-CEM leukemia 17.8% | OVCAR-5 ovarian 78.8% and 42.7% | OVCAR-4 ovarian 34.5% and 20.9% | SK-OV-3 ovarian 18.9% | IGROV1 ovarian 23.3% and 21.8%
15.8% (inactive) and 4.92% (active): HS 578T breast
